Experimental data taken from PubChem BioAssay (NCATS).
Values without a mark were called inactive. Inconclusive results are not listed. Calls of active or inactive are those of the source. Unless noted, the call rests on the fitted dose curve; in most records, active means well fitted curve in either direction with a large enough effect (not every such curve was filed as active); inconclusive means small, poorly fitted or top-dose-only effect, or another doubt; inactive means flat fitted curve, though single readings scatter.

Experiments:
[1] = biological target: Lysosomal acid glucosylceramidase (Homo sapiens) (UniProt P04062); assay: Glucocerebrosidase-p2 (AID 348; in the data active means potency below about 10 µM; further: potency means the concentration at half of the fitted maximal effect); conditions: purified GBA, blue fluorogenic substrate, 40 min
Method in brief: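 Compounds titrated from 0.6 nM upwards against 0.2 nM enzyme in pH 5.9 citric acid/KH2PO4, taurocholate, tween-20; blue fluorogenic substrate 80 uM, 40 min room temperature, stopped and read Ex 365/Em 440 for AC50.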

[2] = AP1 Signaling Pathway (AID 357); conditions: ME-180 AP-1-bla reporter, EGF-induced, beta-lactamase ratio, 5 h; at 7.69 µM (top of the series) unless noted;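 further: ME-180 reporter cells stimulated with EGF at its EC50 level; on the % scale 0 is the no-effect control and ±100 the full control effect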
Method in brief: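 Modulation of EGF-driven AP-1 transcription was assessed with a beta-lactamase reporter in ME-180 cells. Compound and EC50 EGF were co-incubated 5 hours at 37 °C before 2.5-hour CCF4 loading at room temperature and dual-emission reading.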

[3] = NFAT Signaling Pathway (AID 444); conditions: Jurkat NFAT-bla M1, carbachol, beta-lactamase ratio, 5 h; at 7.69 µM (top of the series) unless noted;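 further: carbachol stimulus at about its EC50 of 1 µM final; on the % scale 0 is the no-effect control and ±100 the full control effect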
Method in brief: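 Read-out: CCF4 FRET ratio (460 nm/530 nm) after 1 h RT dye loading, used for %activity and AC50 from titration series. Cells: Jurkat NFAT-β-lactamase/M1 line, treated with compound plus 1 uM carbachol for 5 h, 37 °C.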

[4] = Stat Signaling Pathway (AID 446); conditions: ME-180 SIE beta-lactamase reporter, IL-6 stimulated, 5 h; at 7.69 µM (top of the series) unless noted;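 further: ME-180 cervical cancer cells given 40 pM IL-6 alongside compound; SIE-controlled beta-lactamase reporter measured as 460/530 nm FRET emission ratio; on the % scale 0 is the no-effect control and ±100 the full control effect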
Method in brief: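 Screening format detects activators and inhibitors alike: ME-180 SIE-bla cells stimulated at 40 pM IL-6 for 5 hrs with compound, then dual-emission beta-lactamase read at 405 nm excitation.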

[5] = biological target: Glucocorticoid receptor (Homo sapiens) (UniProt P04150); assay: GR-GFP Redistribution (AID 450;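 active means compounds whose dose series gives a full or clear partial fitted curve of increased nuclear translocation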; further: potency means the concentration at half of the fitted maximal effect); conditions: U2OS GR-GFP nuclear translocation, laser cytometry, 2 h
[6] = biological target: Glucocorticoid receptor (Homo sapiens) (UniProt P04150); assay: GR-EFC Redistribution (AID 451; calls by dose curve; further: potency means the concentration at half of the fitted maximal effect); conditions: CHO-K1 GR-EFC translocation, beta-gal luminescence, 2 h
Method in brief: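 Translocation of GR-ED fusion to nuclear EA restores b-gal, read by luminescence after 1 h room-temperature detection. Engineered CHO-K1 biosensor cells, 1,000/well, exposed 2 h at 37 C to titrations up to 46 uM final.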

[7] = biological target: Mitogen-activated protein kinase 10 (Mus musculus) (UniProt Q61831); assay: JNK3 AlphaScreen Assay (AID 530); conditions: JNK3 lysate, c-Jun phosphorylation; series mostly up to 11.4 µM;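 further: kinase came from lysate of stimulated human HepG2 cells; signal reports phosphorylation of biotinylated GST-cJun 1-79 at Ser73 with 10 µM ATP; on the % scale 0 is the no-effect control and ±100 the full control effect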
Method in brief: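 Compound titrations were preincubated 15 minutes at room temperature with substrate, antibody and pre-activated JNK3-containing HepG2 lysate. Reactions were started with 10 uM ATP and stopped with EDTA-containing bead buffer for AlphaScreen detection.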

[8] = biological target: 3',5'-cyclic-AMP phosphodiesterase 4B (Homo sapiens) (UniProt Q07343); assay: qHTS Assay for Inhibitors of PDE-IV (AID 607; active means well fitted activation curve with a large enough effect in the main read-out, with a control signal flat, not every such curve was filed as active; further: % of control where 0% means no effect); conditions: HEK293 ACTOne CNG channel cells, membrane potential fluorescence; series mostly up to 22.9 µM
Method in brief: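 The readout is membrane depolarisation from a cAMP-sensing CNG channel, detected with a potential dye at ex 535/em 590. Cells were HEK293-derived (endogenous PDE-IV) at 1000 cells/well, titrated up to 22.9 uM final.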

[9] = biological target: Cytochrome P450 3A4 (Homo sapiens) (UniProt P08684); assay: qHTS Assay for Inhibitors and Substrates of Cytochrome P450 3A4 (AID 884; active means well fitted curve in the direction sought with a large enough effect; an effect the other way counts as inactive or inconclusive; further: nearly all actives have a fitted effect of over 50% in size; further: potency means the concentration at half of the fitted maximal effect); conditions: recombinant CYP3A4, Luciferin-PPXE luminescence; series mostly up to 57.1 µM
Method in brief: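 20 nM human CYP3A4 with 25 uM Luciferin-PPXE (at KM) in 200 mM KPO4, preincubated 10 min with compound; NADPH regeneration started a 60 min RT reaction. Luciferin detected by luminescence, normalized to 57 uM ketoconazole as full inhibition.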

[10] = biological target: Cytochrome P450 3A4 (Homo sapiens) (UniProt P08684); assay: qHTS Assay for Activators of Cytochrome P450 3A4 (AID 885; active means well fitted curve in the direction sought with a large enough effect; an effect the other way counts as inactive or inconclusive; further: nearly all actives have a fitted effect of over 65% in size; further: potency means the concentration at half of the fitted maximal effect); conditions: recombinant CYP3A4, Luciferin-PPXE luminescence, 60 min; series mostly up to 11.4 µM
Method in brief: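 Steps: enzyme/substrate mix dispensed; compound added, 10 min RT; NADPH regeneration solution added, 60 min RT; luciferin detection buffer stops reaction; 20 min later luminescence measured.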

[11] = biological target: Cytochrome P450 2C9 (Homo sapiens) (UniProt P11712); assay: qHTS Assay for Inhibitors and Substrates of Cytochrome P450 2C9 (AID 883; active means well fitted curve in the direction sought with a large enough effect; an effect the other way counts as inactive or inconclusive; further: potency means the concentration at half of the fitted maximal effect; nearly all actives have a fitted effect of over 60% in size); conditions: recombinant CYP2C9, luciferin-H luminescence, 60 min; series mostly up to 11.4 µM
Method in brief: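 Turnover of Luciferin-H (100uM, KM) by 10nM human CYP2C9 was measured over 60 min at 37C with NADPH regeneration; inhibitors and some substrates reduce luminescence. Data normalized to sulphaphenazole 57uM.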

[12] = biological target: Cytochrome P450 2C19 (Homo sapiens) (UniProt P33261); assay: qHTS Assay for Inhibitors and Substrates of Cytochrome P450 2C19 (AID 899; active means well fitted curve in the direction sought with a large enough effect; an effect the other way counts as inactive or inconclusive; further: nearly all actives have a fitted effect of over 60% in size; further: potency means the concentration at half of the fitted maximal effect); conditions: recombinant CYP2C19, luciferin-H EGE luminescence; series mostly up to 11.4 µM
Method in brief: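 Reactions contain 5nM enzyme, 10uM Luciferin-H EGE (KM) and 50mM KPO4; compound preincubates 10 min at 37C, NADPH regeneration starts turnover for 60 min. Luminescence after detection reagent gives activity.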

[13] = biological target: Cytochrome P450 2D6 (Homo sapiens) (UniProt P10635); assay: qHTS Assay for Inhibitors and Substrates of Cytochrome P450 2D6 (AID 891; active means well fitted curve in the direction sought with a large enough effect; an effect the other way counts as inactive or inconclusive; further: nearly all actives have a fitted effect of over 60% in size; further: potency means the concentration at half of the fitted maximal effect); conditions: recombinant CYP2D6, luciferin-ME EGE luminescence; series mostly up to 11.4 µM
Method in brief: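 Human CYP2D6 (5 nM) with 30 uM Luciferin-ME EGE (at Km) in 100 mM KPO4, compound preincubated 10 min, then NADPH regeneration system for 60 min at room temperature. Luciferin read by luminescence; normalized to 1.43 uM quinidine.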

Cytochrome P450 2C19 (Homo sapiens), sequence (P33261 whole entry, looked up): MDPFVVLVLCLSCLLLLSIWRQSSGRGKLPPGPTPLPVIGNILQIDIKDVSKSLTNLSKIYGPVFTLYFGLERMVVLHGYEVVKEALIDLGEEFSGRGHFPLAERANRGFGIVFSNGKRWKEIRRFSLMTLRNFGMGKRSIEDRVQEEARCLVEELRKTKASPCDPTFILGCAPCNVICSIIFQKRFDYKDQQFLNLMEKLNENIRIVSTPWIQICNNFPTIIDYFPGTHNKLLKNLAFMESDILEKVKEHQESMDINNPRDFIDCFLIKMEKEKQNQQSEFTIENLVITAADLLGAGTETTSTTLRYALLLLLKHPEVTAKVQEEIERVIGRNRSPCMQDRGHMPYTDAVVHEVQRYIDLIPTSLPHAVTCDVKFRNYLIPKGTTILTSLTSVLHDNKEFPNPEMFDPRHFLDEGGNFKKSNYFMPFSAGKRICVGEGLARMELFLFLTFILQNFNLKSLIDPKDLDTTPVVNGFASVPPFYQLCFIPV
Glucocorticoid receptor (Homo sapiens), sequence (P04150 whole entry, looked up, the tested form may be a part): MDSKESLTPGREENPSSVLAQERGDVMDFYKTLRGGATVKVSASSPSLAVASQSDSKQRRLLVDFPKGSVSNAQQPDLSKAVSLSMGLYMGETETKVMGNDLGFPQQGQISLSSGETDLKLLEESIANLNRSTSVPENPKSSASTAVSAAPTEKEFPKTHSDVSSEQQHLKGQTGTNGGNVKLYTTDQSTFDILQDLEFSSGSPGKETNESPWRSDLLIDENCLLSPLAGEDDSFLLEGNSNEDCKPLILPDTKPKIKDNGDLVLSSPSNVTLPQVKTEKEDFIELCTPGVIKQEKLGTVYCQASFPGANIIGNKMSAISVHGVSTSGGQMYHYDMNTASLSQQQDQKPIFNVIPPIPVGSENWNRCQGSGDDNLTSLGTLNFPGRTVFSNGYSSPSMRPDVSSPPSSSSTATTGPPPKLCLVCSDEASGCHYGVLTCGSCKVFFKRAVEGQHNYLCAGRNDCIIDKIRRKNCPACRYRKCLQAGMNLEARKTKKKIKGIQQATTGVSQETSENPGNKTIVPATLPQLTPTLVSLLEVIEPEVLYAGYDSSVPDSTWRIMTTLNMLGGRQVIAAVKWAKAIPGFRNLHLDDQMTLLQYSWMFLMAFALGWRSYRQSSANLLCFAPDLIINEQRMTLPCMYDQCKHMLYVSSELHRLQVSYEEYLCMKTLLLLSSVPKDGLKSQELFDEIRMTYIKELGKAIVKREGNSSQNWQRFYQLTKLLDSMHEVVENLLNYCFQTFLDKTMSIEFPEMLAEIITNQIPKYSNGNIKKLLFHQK
3',5'-cyclic-AMP phosphodiesterase 4B (Homo sapiens), sequence (Q07343 whole entry, looked up): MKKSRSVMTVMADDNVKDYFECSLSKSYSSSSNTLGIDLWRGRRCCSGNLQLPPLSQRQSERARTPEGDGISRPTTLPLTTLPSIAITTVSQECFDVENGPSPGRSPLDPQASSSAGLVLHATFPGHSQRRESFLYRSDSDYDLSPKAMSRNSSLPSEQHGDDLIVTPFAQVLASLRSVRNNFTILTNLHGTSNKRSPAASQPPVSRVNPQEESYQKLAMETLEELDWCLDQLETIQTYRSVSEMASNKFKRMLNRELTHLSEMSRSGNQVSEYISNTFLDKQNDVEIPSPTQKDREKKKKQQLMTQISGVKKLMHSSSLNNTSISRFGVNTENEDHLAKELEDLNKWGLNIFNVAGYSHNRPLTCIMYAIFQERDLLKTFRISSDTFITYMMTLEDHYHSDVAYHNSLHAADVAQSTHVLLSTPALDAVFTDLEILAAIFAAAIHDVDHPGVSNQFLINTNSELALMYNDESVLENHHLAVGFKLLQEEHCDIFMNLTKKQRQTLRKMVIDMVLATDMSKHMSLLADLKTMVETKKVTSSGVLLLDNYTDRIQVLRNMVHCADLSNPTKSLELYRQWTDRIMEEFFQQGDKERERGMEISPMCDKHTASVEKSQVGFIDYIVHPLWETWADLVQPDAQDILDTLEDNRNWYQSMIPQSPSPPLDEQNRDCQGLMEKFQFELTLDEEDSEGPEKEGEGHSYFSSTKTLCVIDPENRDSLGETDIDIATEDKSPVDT
Cytochrome P450 3A4 (Homo sapiens), sequence (P08684 whole entry, looked up): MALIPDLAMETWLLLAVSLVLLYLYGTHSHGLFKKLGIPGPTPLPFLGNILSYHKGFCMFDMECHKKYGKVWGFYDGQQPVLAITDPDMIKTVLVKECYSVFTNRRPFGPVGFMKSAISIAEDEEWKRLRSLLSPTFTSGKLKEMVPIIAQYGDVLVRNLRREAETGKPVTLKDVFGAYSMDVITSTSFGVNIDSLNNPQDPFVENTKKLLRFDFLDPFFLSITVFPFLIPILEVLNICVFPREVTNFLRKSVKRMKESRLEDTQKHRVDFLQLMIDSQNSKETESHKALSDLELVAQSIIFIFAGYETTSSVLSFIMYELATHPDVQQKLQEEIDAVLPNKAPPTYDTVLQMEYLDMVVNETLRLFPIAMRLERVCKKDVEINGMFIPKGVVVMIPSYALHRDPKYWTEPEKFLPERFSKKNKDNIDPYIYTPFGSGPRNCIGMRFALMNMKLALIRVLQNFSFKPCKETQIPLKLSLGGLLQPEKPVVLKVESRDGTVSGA
Lysosomal acid glucosylceramidase (Homo sapiens), sequence (P04062 whole entry, looked up): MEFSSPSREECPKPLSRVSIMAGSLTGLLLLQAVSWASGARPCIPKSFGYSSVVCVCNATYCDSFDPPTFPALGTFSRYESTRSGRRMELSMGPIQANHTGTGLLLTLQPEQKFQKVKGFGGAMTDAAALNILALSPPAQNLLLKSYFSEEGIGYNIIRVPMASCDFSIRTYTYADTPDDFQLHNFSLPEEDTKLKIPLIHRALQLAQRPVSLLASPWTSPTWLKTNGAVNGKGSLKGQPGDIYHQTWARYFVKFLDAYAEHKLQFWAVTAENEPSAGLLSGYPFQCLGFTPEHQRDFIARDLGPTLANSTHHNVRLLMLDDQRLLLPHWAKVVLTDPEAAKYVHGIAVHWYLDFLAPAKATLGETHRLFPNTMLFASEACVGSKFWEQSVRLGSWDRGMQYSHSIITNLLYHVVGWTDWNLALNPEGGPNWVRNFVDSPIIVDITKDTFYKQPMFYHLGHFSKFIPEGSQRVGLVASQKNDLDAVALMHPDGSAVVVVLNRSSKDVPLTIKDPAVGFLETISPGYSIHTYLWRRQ
Cytochrome P450 2D6 (Homo sapiens), sequence (P10635 whole entry, looked up): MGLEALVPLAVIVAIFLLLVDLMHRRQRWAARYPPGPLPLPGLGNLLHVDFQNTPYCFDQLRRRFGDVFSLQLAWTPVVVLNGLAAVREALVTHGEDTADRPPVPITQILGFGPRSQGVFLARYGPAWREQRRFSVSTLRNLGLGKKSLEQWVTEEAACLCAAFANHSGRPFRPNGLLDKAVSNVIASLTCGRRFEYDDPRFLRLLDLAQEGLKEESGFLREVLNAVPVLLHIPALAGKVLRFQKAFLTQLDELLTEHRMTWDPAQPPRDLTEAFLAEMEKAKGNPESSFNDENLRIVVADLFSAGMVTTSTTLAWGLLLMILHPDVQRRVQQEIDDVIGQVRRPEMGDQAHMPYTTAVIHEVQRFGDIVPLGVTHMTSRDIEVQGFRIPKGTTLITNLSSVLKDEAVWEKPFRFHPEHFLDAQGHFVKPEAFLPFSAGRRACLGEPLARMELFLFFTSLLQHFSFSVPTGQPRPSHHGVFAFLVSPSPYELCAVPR
Cytochrome P450 2C9 (Homo sapiens), sequence (P11712 whole entry, looked up): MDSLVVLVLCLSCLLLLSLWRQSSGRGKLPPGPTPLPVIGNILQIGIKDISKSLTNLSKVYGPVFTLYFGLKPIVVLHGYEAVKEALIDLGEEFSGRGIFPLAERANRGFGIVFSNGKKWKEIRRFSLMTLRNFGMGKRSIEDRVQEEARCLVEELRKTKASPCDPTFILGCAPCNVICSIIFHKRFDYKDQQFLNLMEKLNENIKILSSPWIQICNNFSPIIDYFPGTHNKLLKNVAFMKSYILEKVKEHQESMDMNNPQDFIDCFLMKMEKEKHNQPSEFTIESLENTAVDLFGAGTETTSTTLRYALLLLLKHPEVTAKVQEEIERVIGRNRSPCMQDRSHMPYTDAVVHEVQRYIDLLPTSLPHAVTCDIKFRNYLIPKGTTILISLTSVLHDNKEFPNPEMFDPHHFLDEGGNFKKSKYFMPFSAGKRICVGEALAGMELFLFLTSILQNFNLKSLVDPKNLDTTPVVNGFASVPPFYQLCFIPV

Compound	Potency [1]	activity change, negative = inhibition [2] [%]	activity change, negative = inhibition [3]	activity, negative = inhibition [4] [%]	Potency [5] [µM]	Potency [6] [µM]	Potency [7]	Potency [8]	Potency [9]	Potency [10]	Potency [11]	Potency [12]	Potency [13]	activity change, negative = inhibition [9]
CN1CCC(n2[nH]c(-c3ccccc3)c(Cc3ccccc3)c2=O)CC1	> 11.4 µM	-1.32	-82.4% (active)	11.1	> 46	> 9.22	inactive	inactive	3.98 µM (active)					
CC(C)(C)c1ccc(-c2nnc(SCc3ccc(Cl)cc3)n2-c2cccc(C(F)(F)F)c2)cc1	> 11.4 µM	5.08	-23.1%	3.24	> 46	> 9.22	inactive	inactive		inactive				
O=S1(=O)CCN(c2ccccc2CC(c2c[nH]c3ccccc23)c2c[nH]c3ccccc23)CC1	> 11.4 µM	-12.9	-27.4%	-20.7	> 46	> 9.22	inactive	inactive		inactive	3.16 µM (active)	3.16 µM (active)		
CN(Cc1cc(Br)cc(Br)c1O)Cc1c(O)ccc2ccccc12	> 11.4 µM	3.01	-25.5%	-8.41	> 46	> 9.22	inactive	inactive		inactive		0.501 µM (active)	1.58 µM (active)	
O=c1[nH]c(SCc2ccccc2[N+](=O)[O-])nc2nc[nH]c12	> 11.4 µM	9.58	13.2%	10.1	> 46	> 9.22	inactive	inactive		inactive				-21.6% [at 11.4 µM]
c1ccc(CCN2CCN=C2Cc2ccccc2)cc1	> 11.4 µM	6.53	-21.9%	14.6	> 46	> 9.22	inactive	inactive					0.126 µM (active)	
Cc1cc(N2CCOCC2)nc2ccc(Cc3ccc4nc(N5CCOCC5)cc(C)c4c3)cc12	6.83 µM (active)	-21.7	-6.47%	-14.5	> 46	> 9.22	inactive	inactive		3.16 µM (active)				91.2% [at 11.4 µM]
O=C(O)/C(=C\c1ccccc1)Cc1ccccc1	> 11.4 µM	-5.32	3.67%	5.03	> 46	> 9.22	inactive	inactive						30.2% [at 11.4 µM]
O=C1c2ccccc2C(=O)c2c1ccc(N1C(=O)c3ccccc3C1=O)c2-c1c(N2C(=O)c3ccccc3C2=O)ccc2c1C(=O)c1ccccc1C2=O	> 11.4 µM	-8.78	-22.9%	12	> 46	> 9.22	inactive	inactive				inactive	inactive	
c1ccc2sc(SCN(C3CCCCC3)C3CCCCC3)nc2c1	> 11.4 µM	4.99	-7.96%	-3.43	> 46	> 9.22	inactive	inactive					1.58 µM (active)	
COc1ccc(-c2nc3cnc(Oc4ccccc4)nc3n(C3CC3)c2=O)cc1	> 11.4 µM	-23.1	15.1%	4.9	> 9.22	> 46	inactive	inactive		inactive				
Cc1cc2c(SCc3ccccc3Cl)nc(N)nc2nc1C	> 11.4 µM	-22.2	15%	-10.5	> 46	> 9.22	inactive	inactive						
O=C(O)c1ccc(Oc2nc3ccccc3s2)cc1	> 11.4 µM	-5.86	11.2%	5.77	> 46	> 9.22	inactive	inactive		inactive		3.98 µM (active)		
CN1CCN(CN2C(=O)C3C4C=CC(C3C2=O)C2C3C(=O)N(CN5CCN(C)CC5)C(=O)C3C42)CC1 (stereo not drawn)	> 11.4 µM	4.11	4.36%	11	> 46	> 9.22	inactive	inactive					inactive	
CC(=O)/C(=C\c1ccccc1F)C(=O)c1ccccc1	> 11.4 µM	-4.86	2.06%	-1.38	> 46	> 9.22	inactive	inactive		inactive		2 µM (active)		
